# Measured values: the supplement of paper PMC10849652
# Of roughly 7,900 targets only a part is listed; those with a hit were picked by preference. About 0.6% of all pairs of compound and target were hits. Values without a mark were called inactive.
# Compound: C1=CC=C(C=C1)[C@H](COC2=CC3=C(C=C2)NC(=O)N3)NC(=O)C4=CC=CN(C4=O)CC5=CC(=C(C=C5)F)F
# Assay: log2 fold change, soluble protein after heating vs DMSO (PISA); higher = thermal stabilisation; K562 cells, 10 uM, 30 min; active = over 0.2 and 3.5 SD of the protein, either way, in both replicates (recomputed)
# Outline: (§1)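 K562 cells at 2×10^6 cells/mL were treated with 10 μM compound for 30 min. Aliquots were heated for 3 min across 48°C-58°C, pooled, and extracted in PBS with 0.5% NP-40 at 4°C; soluble protein was the supernatant after 21,000xg for 90 min. Soluble protein was quantified by TMTpro 16plex LC-MS/MS with channel sums equalised, and reported as log2 fold change in thermal stability against DMSO controls, with values from duplicates.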
# Chain of UniProt Q14680 (Q14680 whole entry, looked up): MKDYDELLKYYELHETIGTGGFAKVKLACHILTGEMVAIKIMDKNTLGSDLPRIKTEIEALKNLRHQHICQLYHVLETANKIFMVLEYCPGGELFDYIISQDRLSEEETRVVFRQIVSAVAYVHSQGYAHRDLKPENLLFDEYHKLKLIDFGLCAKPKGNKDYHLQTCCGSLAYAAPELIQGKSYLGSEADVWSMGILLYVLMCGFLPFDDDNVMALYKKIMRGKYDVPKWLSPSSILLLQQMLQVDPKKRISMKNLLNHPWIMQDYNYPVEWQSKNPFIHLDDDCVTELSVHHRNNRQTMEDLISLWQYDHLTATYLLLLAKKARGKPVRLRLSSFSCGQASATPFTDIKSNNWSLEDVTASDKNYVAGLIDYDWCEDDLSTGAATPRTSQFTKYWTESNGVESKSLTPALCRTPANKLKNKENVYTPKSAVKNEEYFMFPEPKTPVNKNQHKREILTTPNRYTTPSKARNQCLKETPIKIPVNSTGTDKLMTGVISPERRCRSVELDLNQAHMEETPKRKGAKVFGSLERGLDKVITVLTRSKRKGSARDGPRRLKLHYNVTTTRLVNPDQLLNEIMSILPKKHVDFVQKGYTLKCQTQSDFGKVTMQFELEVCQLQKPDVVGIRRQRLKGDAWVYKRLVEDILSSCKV
# Chain of UniProt O60291 (O60291 whole entry, looked up): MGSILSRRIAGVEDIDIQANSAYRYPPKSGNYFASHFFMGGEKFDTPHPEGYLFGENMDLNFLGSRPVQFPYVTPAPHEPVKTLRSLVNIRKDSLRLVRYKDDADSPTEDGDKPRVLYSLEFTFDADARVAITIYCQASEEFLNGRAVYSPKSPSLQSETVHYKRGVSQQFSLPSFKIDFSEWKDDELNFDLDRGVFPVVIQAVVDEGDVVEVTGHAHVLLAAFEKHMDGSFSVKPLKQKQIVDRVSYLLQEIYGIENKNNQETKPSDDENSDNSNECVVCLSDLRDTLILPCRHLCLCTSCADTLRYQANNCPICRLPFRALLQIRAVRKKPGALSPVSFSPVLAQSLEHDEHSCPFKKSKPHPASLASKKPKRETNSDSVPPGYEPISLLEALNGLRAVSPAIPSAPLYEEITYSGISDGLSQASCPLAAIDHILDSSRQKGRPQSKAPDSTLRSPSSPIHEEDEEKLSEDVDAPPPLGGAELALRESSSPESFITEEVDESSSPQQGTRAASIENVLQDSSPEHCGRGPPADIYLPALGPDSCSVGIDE
# Chain of UniProt Q92551 (Q92551 whole entry, looked up): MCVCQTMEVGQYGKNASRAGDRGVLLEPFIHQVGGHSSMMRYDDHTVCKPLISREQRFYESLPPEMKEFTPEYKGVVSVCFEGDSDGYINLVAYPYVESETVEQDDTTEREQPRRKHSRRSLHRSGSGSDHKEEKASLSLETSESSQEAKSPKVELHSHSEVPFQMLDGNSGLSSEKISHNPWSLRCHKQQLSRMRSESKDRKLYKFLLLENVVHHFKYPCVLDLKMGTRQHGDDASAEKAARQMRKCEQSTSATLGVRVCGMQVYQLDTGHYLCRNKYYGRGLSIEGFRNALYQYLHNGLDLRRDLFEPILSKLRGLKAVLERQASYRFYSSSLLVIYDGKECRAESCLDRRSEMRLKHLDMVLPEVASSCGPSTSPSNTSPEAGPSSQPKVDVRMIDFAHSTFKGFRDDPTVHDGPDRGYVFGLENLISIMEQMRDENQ
# Chain of UniProt Q12851 (Q12851 whole entry, looked up): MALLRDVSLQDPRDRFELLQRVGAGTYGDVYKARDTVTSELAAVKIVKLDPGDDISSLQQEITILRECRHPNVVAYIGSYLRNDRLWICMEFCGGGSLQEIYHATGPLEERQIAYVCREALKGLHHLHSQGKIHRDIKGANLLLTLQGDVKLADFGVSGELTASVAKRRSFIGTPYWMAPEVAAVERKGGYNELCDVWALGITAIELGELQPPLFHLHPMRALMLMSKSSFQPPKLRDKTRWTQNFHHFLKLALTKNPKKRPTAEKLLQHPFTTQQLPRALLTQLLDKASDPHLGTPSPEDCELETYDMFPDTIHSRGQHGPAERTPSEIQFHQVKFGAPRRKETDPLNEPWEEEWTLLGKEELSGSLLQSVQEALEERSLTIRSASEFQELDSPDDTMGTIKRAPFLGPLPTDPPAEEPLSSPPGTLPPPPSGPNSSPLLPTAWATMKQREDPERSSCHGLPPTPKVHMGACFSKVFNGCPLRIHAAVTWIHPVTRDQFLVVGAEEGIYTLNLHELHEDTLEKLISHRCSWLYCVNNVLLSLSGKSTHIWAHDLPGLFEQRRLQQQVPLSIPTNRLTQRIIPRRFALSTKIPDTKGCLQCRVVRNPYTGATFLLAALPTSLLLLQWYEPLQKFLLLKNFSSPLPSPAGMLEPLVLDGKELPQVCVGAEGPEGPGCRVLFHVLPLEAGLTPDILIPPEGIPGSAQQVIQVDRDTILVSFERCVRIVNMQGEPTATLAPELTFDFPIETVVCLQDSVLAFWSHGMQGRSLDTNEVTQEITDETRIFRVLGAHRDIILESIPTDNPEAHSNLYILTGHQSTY
# Chain of UniProt O95279 (O95279 whole entry, looked up): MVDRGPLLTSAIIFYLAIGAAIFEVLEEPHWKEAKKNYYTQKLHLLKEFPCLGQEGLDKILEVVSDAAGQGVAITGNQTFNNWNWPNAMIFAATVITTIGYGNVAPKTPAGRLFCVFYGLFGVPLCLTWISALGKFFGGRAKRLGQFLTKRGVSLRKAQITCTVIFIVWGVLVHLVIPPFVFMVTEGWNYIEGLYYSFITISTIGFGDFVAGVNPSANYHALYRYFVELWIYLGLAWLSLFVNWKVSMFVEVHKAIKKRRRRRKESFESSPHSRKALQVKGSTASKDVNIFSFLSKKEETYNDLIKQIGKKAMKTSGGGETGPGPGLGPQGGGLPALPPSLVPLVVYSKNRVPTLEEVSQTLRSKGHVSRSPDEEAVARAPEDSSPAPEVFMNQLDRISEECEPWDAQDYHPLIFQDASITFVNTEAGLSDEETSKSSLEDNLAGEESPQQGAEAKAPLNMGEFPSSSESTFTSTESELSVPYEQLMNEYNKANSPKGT
# Chain of UniProt Q92585 (Q92585 whole entry, looked up): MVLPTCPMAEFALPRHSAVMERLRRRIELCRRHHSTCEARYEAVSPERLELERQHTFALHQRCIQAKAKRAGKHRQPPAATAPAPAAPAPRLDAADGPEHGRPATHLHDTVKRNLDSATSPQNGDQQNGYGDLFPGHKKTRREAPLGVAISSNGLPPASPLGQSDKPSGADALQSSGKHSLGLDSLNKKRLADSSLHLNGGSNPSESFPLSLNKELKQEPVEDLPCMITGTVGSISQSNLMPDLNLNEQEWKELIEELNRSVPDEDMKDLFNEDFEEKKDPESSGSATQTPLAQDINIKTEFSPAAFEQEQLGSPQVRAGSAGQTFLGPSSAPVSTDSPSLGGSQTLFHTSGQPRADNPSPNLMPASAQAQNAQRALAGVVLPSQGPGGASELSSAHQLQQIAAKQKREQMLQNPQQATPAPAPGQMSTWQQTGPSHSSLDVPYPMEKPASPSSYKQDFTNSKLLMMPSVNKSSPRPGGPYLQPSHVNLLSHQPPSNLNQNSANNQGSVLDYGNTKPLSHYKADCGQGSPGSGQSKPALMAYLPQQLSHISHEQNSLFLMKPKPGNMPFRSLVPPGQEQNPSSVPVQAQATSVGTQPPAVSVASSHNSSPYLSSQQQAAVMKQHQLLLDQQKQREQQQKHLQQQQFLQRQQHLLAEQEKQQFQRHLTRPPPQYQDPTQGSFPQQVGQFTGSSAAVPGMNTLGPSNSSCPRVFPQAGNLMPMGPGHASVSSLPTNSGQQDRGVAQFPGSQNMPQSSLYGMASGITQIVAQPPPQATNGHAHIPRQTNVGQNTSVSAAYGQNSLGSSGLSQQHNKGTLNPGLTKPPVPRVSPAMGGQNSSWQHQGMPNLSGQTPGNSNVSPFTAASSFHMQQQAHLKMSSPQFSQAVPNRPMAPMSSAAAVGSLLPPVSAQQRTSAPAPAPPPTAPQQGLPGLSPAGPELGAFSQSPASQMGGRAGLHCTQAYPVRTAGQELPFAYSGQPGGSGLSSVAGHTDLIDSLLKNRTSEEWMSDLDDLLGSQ
# Chain of UniProt Q13163 (Q13163 whole entry, looked up): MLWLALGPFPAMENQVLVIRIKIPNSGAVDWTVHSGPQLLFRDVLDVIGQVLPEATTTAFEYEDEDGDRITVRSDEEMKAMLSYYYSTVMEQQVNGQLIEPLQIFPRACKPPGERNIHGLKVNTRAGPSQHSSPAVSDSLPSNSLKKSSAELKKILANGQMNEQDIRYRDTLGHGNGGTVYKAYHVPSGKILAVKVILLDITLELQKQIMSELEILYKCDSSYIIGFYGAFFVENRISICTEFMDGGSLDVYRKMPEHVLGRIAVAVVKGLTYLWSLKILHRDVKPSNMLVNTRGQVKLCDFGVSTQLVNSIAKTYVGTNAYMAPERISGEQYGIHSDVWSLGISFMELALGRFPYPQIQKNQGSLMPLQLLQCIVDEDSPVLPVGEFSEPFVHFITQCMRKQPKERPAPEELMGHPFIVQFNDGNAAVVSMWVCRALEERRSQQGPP
# Chain of UniProt Q8WYH8 (Q8WYH8 whole entry, looked up): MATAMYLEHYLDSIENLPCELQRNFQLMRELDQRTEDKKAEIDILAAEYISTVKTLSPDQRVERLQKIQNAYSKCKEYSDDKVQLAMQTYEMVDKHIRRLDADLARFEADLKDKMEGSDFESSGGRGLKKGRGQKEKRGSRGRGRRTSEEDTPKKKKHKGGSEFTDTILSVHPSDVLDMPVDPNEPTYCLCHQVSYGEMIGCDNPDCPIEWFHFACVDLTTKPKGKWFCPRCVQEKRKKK
# Chain of UniProt Q08334 (Q08334 whole entry, looked up): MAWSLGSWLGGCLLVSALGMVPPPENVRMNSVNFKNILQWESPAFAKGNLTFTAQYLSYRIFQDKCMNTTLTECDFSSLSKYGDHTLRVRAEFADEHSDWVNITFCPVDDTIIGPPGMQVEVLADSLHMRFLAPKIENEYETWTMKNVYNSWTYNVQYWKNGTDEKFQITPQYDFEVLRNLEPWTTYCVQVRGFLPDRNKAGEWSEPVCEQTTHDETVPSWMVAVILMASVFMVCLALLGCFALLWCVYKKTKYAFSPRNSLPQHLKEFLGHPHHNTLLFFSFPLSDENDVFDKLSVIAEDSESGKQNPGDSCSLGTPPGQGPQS
row,Target,log2 fold change
1,MAN2B2 (UniProt Q9Y2E5),0.097
2,"LRBA, A0A494BZW2",0.002
3,INTS5 (UniProt Q6P9B9),-0.091
4,IP6K1 (UniProt Q92551),0.053
5,MED12 isoform 2 (UniProt Q93074),-0.002
6,MELK (UniProt Q14680),0.044
7,MAP4K2 (UniProt Q12851),-0.08
8,MCM10 (UniProt Q7L590),-0.04
9,MFAP3 (UniProt P55082),0.007
10,IL10RB (UniProt Q08334),-0.081
11,MGRN1 isoform 2 (UniProt O60291),-0.088
12,MCOLN3 (UniProt Q8TDD5),-0.075
13,KCNK5 (UniProt O95279),-0.028

# Compound: CC1=C(SC2=C1C(=N[C@H](C3=NN=C(N32)C)CC(=O)N)C4=CC=C(C=C4)Cl)C
# Assay: as above
# Outline: as §1
row,Target,log2 fold change
1,MED17 (UniProt Q9NVC6),-0.031
2,ITGA2B (UniProt P08514),0.022
3,IGFBP3 isoform 2 (UniProt P17936),-0.081
4,MAP2K5 (UniProt Q13163),0.053
5,MAML1 (UniProt Q92585),0.018
6,"LRBA, A0A494BZW2",0.048
7,IP6K1 (UniProt Q92551),0.059
8,KIF13A isoform 4 (UniProt Q9H1H9),0.031
9,LUM (UniProt P51884),-0.05
10,IGFBP6 (UniProt P24592),0.018
11,MAPRE3 isoform 2 (UniProt Q9UPY8),0.033
12,MELK (UniProt Q14680),-0.057
13,MFSD12 isoform 3 (UniProt Q6NUT3),0.026
14,MAP4K2 (UniProt Q12851),0.063
15,LYN isoform 2 (UniProt P07948),0.018
16,LRRFIP1 isoform 4 (UniProt Q32MZ4),-0.204
17,IKZF1 (UniProt R9R4D9),0.08
18,KIZ (UniProt Q2M2Z5),-0.082
19,MAP4K4 isoform 6 (UniProt O95819),0.177
20,LSR isoform 3 (UniProt Q86X29),-0.073
21,MGRN1 isoform 2 (UniProt O60291),-0.004
22,LEPROT (UniProt O15243),-0.022
23,ING5 (UniProt Q8WYH8),0.051
24,MAGED1 isoform 2 (UniProt Q9Y5V3),0.031
25,KCNK5 (UniProt O95279),0.114
